From PubChem BioAssay
Sampled rows, rich in hits. Any-hit rate of the full collection: about 4.3%.
dFosB act = mouse delta FosB homodimer activation | activation, % at 25 µM | P13346 | AID 493131 | purified delta FosB, TAMRA-CDK5 oligo fluorescence polarization; percent of positive-control signal above neutral wells | actives 0.99% (n = 340,000);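 active = mean activation above about 17%, with every replicate also reaching it, limit read from the data, passing the limit was not always enough; inconclusive = only one of the two conditions met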
NR3A LBD binder = modulates the human NR3A ligand-binding domain; actives 2.5% (n = 340,000); Tm shift relative to glycine control, % at 25 µM; NR3A LBD differential scanning fluorimetry, Tm shift; 0% = protein alone, 100% = glycine-bound protein;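 active = melting temperature shift of at least 10% of the positive control shift, at one fixed dose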
CR mimetic SO = yeast age-related superoxide inhibition as caloric restriction mimetic | actives 0.18% (n = 330,000) | superoxide response (% of plate mean), % at 10 µM | S. cerevisiae aged cells, superoxide DHE fluorescence; active compounds read low | AID 2690;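 active = superoxide response under a set limit, about three screen SD below normal, cut at about 65% in these data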;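 note: yeast aged for seven days with compound at 30 °C before DHE staining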
NALP1 yeast inh = inhibitors of NALP1 inflammasome in yeast; S. cerevisiae NALP1/ASC/caspase-1 growth, X-gal OD620, 72 h; inhibition, % at 10 µM; actives 0.61% (n = 280,000); AID 2071; in the data active = inhibition mostly above about 24%, no sharp cut-off; inactive = mostly below about 32%
UBC13 inh = inhibitors of human UBC13 polyubiquitin chain formation; TR-FRET; inhibition, % at 20 µM; actives 0.47% (n = 330,000); in the data active = inhibition above about 45%, passing the limit was not always enough; inconclusive = no clear call, values can overlap the other calls
Target sequence (P61088 whole entry, looked up): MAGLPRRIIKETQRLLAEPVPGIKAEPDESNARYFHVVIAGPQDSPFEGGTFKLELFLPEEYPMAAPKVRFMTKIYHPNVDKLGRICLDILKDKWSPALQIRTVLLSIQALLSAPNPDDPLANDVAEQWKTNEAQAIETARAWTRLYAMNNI
Casp3 counter = counter-screen for UBC13 inhibitors: human caspase-3 inhibition; shares compounds with UBC13 inh; inhibition, % at 20 µM; Recombinant caspase-3, Caspase-Glo 3/7 luminescence, 60 min; actives 4% (n = 1,400);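 active = mean inhibition across replicates above about 26%, limit read from the data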
Target sequence (P42574 whole entry, looked up): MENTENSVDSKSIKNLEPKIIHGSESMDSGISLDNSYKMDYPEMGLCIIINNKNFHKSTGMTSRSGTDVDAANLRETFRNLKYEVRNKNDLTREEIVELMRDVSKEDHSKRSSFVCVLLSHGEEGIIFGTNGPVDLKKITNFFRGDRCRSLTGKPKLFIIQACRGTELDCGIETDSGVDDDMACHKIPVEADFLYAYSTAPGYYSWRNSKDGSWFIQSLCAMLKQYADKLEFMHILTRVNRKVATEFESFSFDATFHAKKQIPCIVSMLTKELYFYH
UBC13 confirm = human UBC13 polyubiquitin inhibition, confirmed. shares compounds with UBC13 inh. UBC13 polyubiquitination, TR-FRET, biochemical. inhibition, % at 10 µM. actives 68% (n = 1,400); in the data active = inhibition above about 45%; inconclusive = no clear call, values can overlap the other calls
Large screens that a line does not name were inactive (follow-up assays come after a bar, where shown).

CCCNC(=O)c1onc(CSc2ccc(F)cc2)c1C(=O)NCCOC	none (no result: NALP1 yeast inh)
CCCN1CCN(CCCNC(=O)c2cc3c(s2)-c2c(C)cccc2OC3)CC1	UBC13 inh 48.6 | Casp3 counter inactive | UBC13 confirm 57.0
NS(=O)(=O)c1ccc(NC(=O)N2c3ccccc3Sc3ccccc32)cc1	UBC13 inh 46 | Casp3 counter inactive | UBC13 confirm inactive
Cn1cnnc1SCC(=O)NCCc1ccccc1	none
CCNC(=O)c1ccccc1NC(=O)c1cccc(S(=O)(=O)N2CCC(C)CC2)c1	UBC13 inh 67.1 | Casp3 counter inactive | UBC13 confirm 74.7
CCc1nc2ccccc2c(C(=O)OCc2nc3ccccc3c(=O)[nH]2)c1C	UBC13 inh 62.0 (no result: NALP1 yeast inh) | Casp3 counter inactive | UBC13 confirm 57.8
CCOCCn1c(=NC(=O)c2cc3ccccc3oc2=O)sc2cc(S(N)(=O)=O)ccc21	none
Cn1c(SCC(=O)NCc2ccc3c(c2)OCO3)ncc(C(=O)Nc2ccc(F)cc2)c1=O	UBC13 inh 50.5 (no result: NALP1 yeast inh) | Casp3 counter 85.6 | UBC13 confirm inactive
CCN(CC)S(=O)(=O)c1cccc(-c2nn(-c3ccccc3)cc2/C=C(\C#N)C(=O)NCc2ccco2)c1	none
Clc1ccc2c(N/N=C/c3cccnc3)ccnc2c1	none
Cc1ccc(-c2noc(CCC(=O)NCC3CCN(Cc4cccc(C)c4)CC3)n2)cc1	UBC13 inh 56 | Casp3 counter inactive | UBC13 confirm 70
CCOc1ccc2nc(N(CCCN(C)C)C(=O)c3ccc(S(=O)(=O)N4CCc5ccccc5C4)cc3)sc2c1	UBC13 inh 84.4 | Casp3 counter inactive | UBC13 confirm 115.1
Cc1nc(N)sc1C(=O)NN	UBC13 inh 49 | Casp3 counter inactive | UBC13 confirm inactive
COc1ccc(-c2cc3c(=O)n(CC(=O)NCCCN4CCC(Cc5ccccc5)CC4)ncn3n2)cc1	UBC13 inh 52 | Casp3 counter inactive | UBC13 confirm 76
COCCn1c(SCC(=O)Nc2sc(C)c(C)c2C#N)nnc1-c1ccc(OC)cc1	none
COc1cccc(-c2ocnc2C(=O)Nc2ccc(N3CCOCC3)cc2N2CCOCC2)c1	none
C#CCOCCOCCOCCNc1nc(N2CCN(C(=O)CCCCCCCCCCNC(=O)Cn3cc(C[C@@H](C)O)nn3)CC2)nc(N2CCN(C(=O)CCCCCCCCCCNC(=O)[C@@H]([C@H](C)CC)n3cc(CCCCCN)nn3)CC2)n1	UBC13 inh 119.8 (no result: NALP1 yeast inh) | Casp3 counter inactive | UBC13 confirm 121.4
CC(=O)NS(=O)(=O)c1ccc(NC(=O)CC23CC4CC(CC(Br)(C4)C2)C3)cc1	none
c1ccc(C[C@H]2CN=C(Nc3ccccc3)N2CCCC2CCCCC2)cc1	UBC13 inh 48.4 (no result: NALP1 yeast inh) | Casp3 counter inactive | UBC13 confirm inactive
CCOC(=O)CSc1nc2ccccc2c(=O)n1CCCCCC(=O)NCc1ccco1	UBC13 inh 46.6 | Casp3 counter inactive | UBC13 confirm 47.0
CC(C)C(OC(=O)Cn1nnc2ccccc21)C(=O)NC1CCCC1 (configuration not stated)	none
Cc1cccn2c(=O)c(C=O)c(N3CCCCCC3)nc12	UBC13 inh 55.3 | Casp3 counter inactive | UBC13 confirm 64.0
COc1ccc(NC(=O)c2ccccc2NS(=O)(=O)c2ccc(CNC(C)=O)cc2)c(OC)c1	none
Cc1ccc(N2CC(C(=O)N(C)CC(=O)Nc3ccc(Cl)c(C(F)(F)F)c3)CC2=O)cc1 (configuration not stated)	none (no result: NALP1 yeast inh)
COc1ccc2c(c1)C1NC(=S)NC(C)(O2)C1C(=O)Nc1ccc(Cl)cc1 (configuration not stated)	none
CCC1C(=O)NCCN1C(=O)c1ccc2nc(Cc3cccc(Cl)c3)oc2c1 (configuration not stated)	none
COc1cccc(NC(=O)CN(C)C(=O)c2cn(-c3ccccc3)nc2-c2cccnc2)c1	none (no result: NALP1 yeast inh)
CCOC(=O)c1cc(-c2ccccc2)nc2ccc(C)cc12	UBC13 inh 54 | Casp3 counter inactive | UBC13 confirm inactive
CCCCCc1cc(=O)oc2c(C(CCN3CCCC(C)C3)c3ccc(OC)cc3)c(OC)cc(OC)c12 (configuration not stated)	UBC13 inh 65.2 | Casp3 counter inactive | UBC13 confirm 53.1
C#CCOCCOCCOCCNc1nc(N2CCN(C(=O)[C@H]([C@@H](C)CC)n3cc([C@@H](N)Cc4ccc(O)cc4)nn3)CC2)nc(N2CCN(C(=O)[C@H](Cc3cc4ccccc4[nH]3)n3cc([C@@H](N)CC(C)C)nn3)CC2)n1	dFosB act 23, UBC13 inh 87 (no result: NALP1 yeast inh) | Casp3 counter inactive | UBC13 confirm 61
C=C(C)CNC(=S)N=Nc1c(O)[nH]c2ccc([N+](=O)[O-])cc12	NR3A LBD binder 25.0, UBC13 inh 48.9 | Casp3 counter inactive | UBC13 confirm 46.8
C=CCn1c(NC(=O)c2ccc(C)cc2)nc2ccccc21	UBC13 inh 46.5 | Casp3 counter inactive | UBC13 confirm inconclusive
COc1ccccc1NS(=O)(=O)c1cc(C(=O)N2CCN(C/C=C/c3ccccc3)CC2)ccc1C	none
Cc1ccccc1Nc1cccc2nonc12	none
Nc1c(C(=O)Nc2ccccc2)c2nc3ccccc3nc2n1CCCN1CCOCC1	NR3A LBD binder 18.3, UBC13 inh 64.1 (no result: NALP1 yeast inh) | Casp3 counter inactive | UBC13 confirm 54.5
CCOC(=O)N1CCN(C(=O)c2ccc3c(c2)N(Cc2ccc(F)cc2)CCS3)CC1	UBC13 inh 47.7 | Casp3 counter inactive | UBC13 confirm inactive
COc1ccc(CCN(/C=C2\Sc3ccccc3C2=O)C(C)=O)cc1OC	UBC13 inh 51.8 (no result: dFosB act) | Casp3 counter inactive | UBC13 confirm inactive
